Records with an inconclusive call do not appear. Entries that show only a call come without a potency. Calls of active or inactive are those of the source. Unless noted, the call rests on the fitted dose curve; in most records, active means well fitted curve in the direction sought with a large enough effect in the repeat runs; inconclusive means weak or mixed curves; inactive means no such curve, though single readings can be large; an effect the other way counts as inactive or inconclusive.
What was measured:
[1] = target: Thyrotropin-releasing hormone receptor (Homo sapiens) (UniProt P34981); assay: qHTS assay to identify small molecule agonists of the thyrotropin-releasing hormone receptor (TRHR) signaling pathway (AID 1346891; calls by dose curve;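 further: HEK293 cells expressing TRHR with calcium dye readout; series mostly up to about 58 µM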)
How it was run: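 Kinetic fluorescence (3 min, 1 s intervals) reported intracellular calcium after compound transfer onto TRHR-Hek293 cells pre-loaded with dye for 2 h at 37 °C.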

[2] = Human pregnane X receptor (PXR) small molecule agonists, qHTS cell viability counter screen (AID 1346977); further: nearly all actives have a fitted effect of over 50% in size
How it was run: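 HepG2 cells stably carrying the PXR-Luc reporter are cultured with 5% charcoal-stripped FBS and treated with compounds for 24hr. CellTiter-Fluor is added at 23hr and fluorescence is read after 1hr.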

[3] = Caspase-3/7 induction in HepG2 cells by small molecules, qHTS assay (AID 1346978); further: nearly all actives have a fitted effect of over 15% in size
How it was run: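 Caspase-3/7 induction was measured by Caspase-Glo 3/7 luminescence (30 min, room temperature) after a 17 hr compound exposure of wild-type HepG2 cells seeded at 2,000 per well and pre-incubated 5 hr.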

[4] = Caspase-3/7 induction in CHO-K1 cells by small molecules, qHTS cell viability counter screen (AID 1346979); further: nearly all actives have a fitted effect of over 35% in size
How it was run: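 Seeding: 1,500 CHO-K1 cells/well. Rest: 5hr, 37C. Treatment: compounds in DMSO, 16hr. Read: CellTiter-Fluor, 1hr, fluorescence.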

[5] = Caspase-3/7 induction in CHO-K1 cells by small molecules, qHTS assay (AID 1346980); further: nearly all actives have a fitted effect of over 15% in size
How it was run: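 Luminescent Caspase-Glo 3/7 read (30min, room temperature) quantified apoptosis induction. Cells were wild-type CHO-K1, treated with compound for 17hr at 37 C and 5% CO2.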

[6] = Caspase-3/7 induction in HepG2 cells by small molecules, qHTS cell viability counter screen (AID 1346981); further: series mostly up to about 92 µM; nearly all actives have a fitted effect of over 30% in size
How it was run: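 Wild-type HepG2 cells, 2,000/well, settled 5 hr at 37 C, 5% CO2 before compound addition. Viability read by CellTiter-Fluor fluorescence, reagent added after 16 hr compound exposure, then 1 hr at 37C, in the same wells as the caspase read.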

[7] = target: Nuclear receptor subfamily 1 group I member 2 (Homo sapiens) (UniProt O75469); assay: Human pregnane X receptor (PXR) small molecule agonists, qHTS assay (AID 1346982); further: nearly all actives have a fitted effect of over 35% in size; further: potency means the concentration at half of the fitted maximal effect
How it was run: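 PXR-Luc HepG2 reporter cells (CYP3A4-driven luciferase) in 5% charcoal-stripped FBS medium, plated 5 h before compound addition, then treated 24 h at 37C. Luciferase read by ONE-Glo luminescence after 30 min at room temperature.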

[8] = target: Cytochrome P450 2D6 (Homo sapiens) (UniProt P10635); assay: Cytochrome P450 Family 2 Subfamily D Member 6 (CYP2D6) small molecule antagonists: luciferase reporter qHTS assay (AID 1671196); further: nearly all actives have a fitted effect of over 50% in size; further: potency means the concentration at half of the fitted maximal effect
How it was run: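 Cell-free P450-Glo system: CYP2D6 with proluciferin substrate was pre-incubated with compound for 10 min, then reacted with NADPH regeneration for 1 h at room temperature. Luciferin product was detected after 20 min, and data were reported as relative luminescence units.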

[9] = target: Cytochrome P450 2C19 (Homo sapiens) (UniProt P33261); assay: Cytochrome P450 Family 2 Subfamily C Member 19 (CYP2C19) small molecule antagonists: luciferase reporter qHTS assay (AID 1671197); further: nearly all actives have a fitted effect of over 65% in size; further: potency means the concentration at half of the fitted maximal effect
How it was run: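 Quantitative high-throughput screen of the Tox21 library using CYP2C19 with proluciferin substrate. Reaction: NADPH regeneration, 37C, 1 h, after 10 min compound preincubation at room temperature. Readout: luminescence.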

[10] = target: Cytochrome P450 1A2 (Homo sapiens) (UniProt P05177); assay: Cytochrome P450 Family 1 Subfamily A Member 2 (CYP1A2) small molecule antagonists: luciferase reporter qHTS assay (AID 1671199); further: nearly all actives have a fitted effect of over 50% in size; further: potency means the concentration at half of the fitted maximal effect
How it was run: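 P450-Glo CYP1A2 enzyme–proluciferin substrate mix with compound 10 min at room temperature, then NADPH regeneration 1 h at room temperature. Luciferin detection reagent added, luminescence read after 20 min; furafylline positive control.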

[11] = target: Voltage-gated inwardly rectifying potassium channel KCNH2 (Homo sapiens) (UniProt Q12809); assay: Human Ether-a-go-go-Related Gene (hERG) channel small molecule antagonists: fluorescence cell-based qHTS assay (AID 1671200); further: nearly all actives have a fitted effect of over 50% in size; further: potency means the concentration at half of the fitted maximal effect
How it was run: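 First, 1000 cells per well are seeded and cultured overnight at 37 C. Next, FluxOR II dye is loaded for 1 h at room temperature, protected from light. After 10 more minutes, stimulus is added and fluorescence is read.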

[12] = target: Cytochrome P450 3A4 (Homo sapiens) (UniProt P08684); assay: Cytochrome P450 Family 3 Subfamily A Member 4 (CYP3A4) small molecule antagonists: luciferase reporter qHTS assay (AID 1671201); further: nearly all actives have a fitted effect of over 50% in size; further: potency means the concentration at half of the fitted maximal effect
How it was run: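 Enzyme and proluciferin substrate are mixed with test chemicals for 10 min, then NADPH regeneration system drives turnover for 1 h at room temperature. A detection reagent halts the reaction; luminescence after 20 min gives relative activity.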

[13] = target: Cytochrome P450 2C9 (Homo sapiens) (UniProt P11712); assay: Cytochrome P450 Family 2 Subfamily C Member 9 (CYP2C9) small molecule antagonists: luciferase reporter qHTS assay (AID 1671198); further: nearly all actives have a fitted effect of over 50% in size; further: potency means the concentration at half of the fitted maximal effect
How it was run: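 Enzyme-substrate mix preincubated with compound 10 min at room temperature; reaction started with NADPH regeneration solution, 1 h 37C. Luminescent luciferin product read after 20 min detection reagent.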

Sequence of Cytochrome P450 3A4 (Homo sapiens) (P08684 whole entry, looked up): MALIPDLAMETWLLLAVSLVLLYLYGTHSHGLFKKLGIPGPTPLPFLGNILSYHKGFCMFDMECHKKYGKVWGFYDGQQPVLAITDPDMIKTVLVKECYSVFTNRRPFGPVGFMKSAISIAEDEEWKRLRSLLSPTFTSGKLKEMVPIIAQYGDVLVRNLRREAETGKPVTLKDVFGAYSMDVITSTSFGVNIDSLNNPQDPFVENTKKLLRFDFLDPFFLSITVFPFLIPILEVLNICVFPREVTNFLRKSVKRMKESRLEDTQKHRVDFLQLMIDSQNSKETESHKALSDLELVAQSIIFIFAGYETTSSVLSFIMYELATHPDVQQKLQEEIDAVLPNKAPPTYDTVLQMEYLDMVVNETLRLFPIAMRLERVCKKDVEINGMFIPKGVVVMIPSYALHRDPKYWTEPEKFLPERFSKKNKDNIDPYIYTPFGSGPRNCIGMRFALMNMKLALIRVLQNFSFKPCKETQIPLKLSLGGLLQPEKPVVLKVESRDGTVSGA
Sequence of Cytochrome P450 1A2 (Homo sapiens) (P05177 whole entry, looked up): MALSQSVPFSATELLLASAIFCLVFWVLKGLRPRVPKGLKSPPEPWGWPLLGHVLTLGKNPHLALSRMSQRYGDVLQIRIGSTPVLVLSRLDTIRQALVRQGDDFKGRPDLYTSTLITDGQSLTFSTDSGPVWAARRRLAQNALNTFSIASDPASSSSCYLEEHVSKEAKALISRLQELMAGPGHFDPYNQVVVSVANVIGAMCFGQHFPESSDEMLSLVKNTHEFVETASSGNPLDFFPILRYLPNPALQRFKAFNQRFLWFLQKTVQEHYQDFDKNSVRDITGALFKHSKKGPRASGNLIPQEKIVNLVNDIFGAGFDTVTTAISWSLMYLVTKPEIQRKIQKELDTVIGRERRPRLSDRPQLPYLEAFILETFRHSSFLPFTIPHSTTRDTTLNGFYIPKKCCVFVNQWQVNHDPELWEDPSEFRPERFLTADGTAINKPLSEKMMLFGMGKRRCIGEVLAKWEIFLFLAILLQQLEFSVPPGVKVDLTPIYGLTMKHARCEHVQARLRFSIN
Sequence of Cytochrome P450 2C19 (Homo sapiens) (P33261 whole entry, looked up): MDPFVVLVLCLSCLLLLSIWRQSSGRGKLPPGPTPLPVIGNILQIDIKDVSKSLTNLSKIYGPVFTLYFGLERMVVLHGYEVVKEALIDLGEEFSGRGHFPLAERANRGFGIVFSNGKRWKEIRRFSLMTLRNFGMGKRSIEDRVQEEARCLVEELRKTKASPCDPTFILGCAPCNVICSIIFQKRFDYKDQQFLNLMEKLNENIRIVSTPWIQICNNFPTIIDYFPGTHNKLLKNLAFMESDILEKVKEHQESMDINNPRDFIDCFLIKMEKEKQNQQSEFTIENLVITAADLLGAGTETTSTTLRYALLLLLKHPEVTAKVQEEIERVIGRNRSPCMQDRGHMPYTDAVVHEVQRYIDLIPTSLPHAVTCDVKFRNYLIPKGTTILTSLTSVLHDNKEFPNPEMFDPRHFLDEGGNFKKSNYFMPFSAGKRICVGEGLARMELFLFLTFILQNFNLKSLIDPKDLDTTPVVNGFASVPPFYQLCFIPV
Sequence of Nuclear receptor subfamily 1 group I member 2 (Homo sapiens) (O75469 whole entry, looked up): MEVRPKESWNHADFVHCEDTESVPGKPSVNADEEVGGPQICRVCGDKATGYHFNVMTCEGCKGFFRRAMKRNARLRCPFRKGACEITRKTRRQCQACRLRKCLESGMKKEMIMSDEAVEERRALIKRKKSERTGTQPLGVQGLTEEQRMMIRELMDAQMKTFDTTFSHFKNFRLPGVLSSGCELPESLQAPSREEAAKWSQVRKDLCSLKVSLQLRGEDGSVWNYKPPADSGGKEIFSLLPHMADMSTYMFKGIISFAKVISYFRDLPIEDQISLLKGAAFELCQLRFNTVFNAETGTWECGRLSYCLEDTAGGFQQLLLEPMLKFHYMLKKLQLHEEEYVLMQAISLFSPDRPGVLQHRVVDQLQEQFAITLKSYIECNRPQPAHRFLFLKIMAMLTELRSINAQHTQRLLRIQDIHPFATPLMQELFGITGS
Sequence of Voltage-gated inwardly rectifying potassium channel KCNH2 (Homo sapiens) (Q12809 whole entry, looked up): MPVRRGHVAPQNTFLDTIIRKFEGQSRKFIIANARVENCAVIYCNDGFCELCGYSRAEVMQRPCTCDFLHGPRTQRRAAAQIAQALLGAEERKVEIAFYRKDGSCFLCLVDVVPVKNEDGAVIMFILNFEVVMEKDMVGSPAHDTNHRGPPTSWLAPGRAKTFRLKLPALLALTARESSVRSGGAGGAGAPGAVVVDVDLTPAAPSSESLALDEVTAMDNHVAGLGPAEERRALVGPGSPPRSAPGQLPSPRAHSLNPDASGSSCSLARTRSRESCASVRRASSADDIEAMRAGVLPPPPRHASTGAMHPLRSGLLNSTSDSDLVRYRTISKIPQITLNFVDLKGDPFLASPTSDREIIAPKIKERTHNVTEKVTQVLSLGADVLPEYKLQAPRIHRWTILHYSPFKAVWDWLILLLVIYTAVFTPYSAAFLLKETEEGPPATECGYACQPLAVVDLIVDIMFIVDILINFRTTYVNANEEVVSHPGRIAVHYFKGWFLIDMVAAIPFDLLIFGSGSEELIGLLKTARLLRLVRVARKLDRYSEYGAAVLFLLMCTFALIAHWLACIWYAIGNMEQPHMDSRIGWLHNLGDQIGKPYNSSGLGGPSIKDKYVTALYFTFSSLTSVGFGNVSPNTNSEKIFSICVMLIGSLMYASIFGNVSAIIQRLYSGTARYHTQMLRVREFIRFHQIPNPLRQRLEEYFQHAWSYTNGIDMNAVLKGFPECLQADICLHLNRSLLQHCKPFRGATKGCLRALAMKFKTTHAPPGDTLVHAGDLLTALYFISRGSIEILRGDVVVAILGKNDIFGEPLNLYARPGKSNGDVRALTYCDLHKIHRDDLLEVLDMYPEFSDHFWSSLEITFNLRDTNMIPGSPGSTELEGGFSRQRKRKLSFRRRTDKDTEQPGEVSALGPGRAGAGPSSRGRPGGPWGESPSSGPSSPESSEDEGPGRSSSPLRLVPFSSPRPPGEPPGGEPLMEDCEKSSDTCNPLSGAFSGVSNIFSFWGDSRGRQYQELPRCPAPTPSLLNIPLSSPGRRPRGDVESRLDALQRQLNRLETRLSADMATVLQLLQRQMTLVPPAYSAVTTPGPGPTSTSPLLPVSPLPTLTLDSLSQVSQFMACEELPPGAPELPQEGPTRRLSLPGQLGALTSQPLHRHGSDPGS
Sequence of Thyrotropin-releasing hormone receptor (Homo sapiens) (P34981 whole entry, looked up): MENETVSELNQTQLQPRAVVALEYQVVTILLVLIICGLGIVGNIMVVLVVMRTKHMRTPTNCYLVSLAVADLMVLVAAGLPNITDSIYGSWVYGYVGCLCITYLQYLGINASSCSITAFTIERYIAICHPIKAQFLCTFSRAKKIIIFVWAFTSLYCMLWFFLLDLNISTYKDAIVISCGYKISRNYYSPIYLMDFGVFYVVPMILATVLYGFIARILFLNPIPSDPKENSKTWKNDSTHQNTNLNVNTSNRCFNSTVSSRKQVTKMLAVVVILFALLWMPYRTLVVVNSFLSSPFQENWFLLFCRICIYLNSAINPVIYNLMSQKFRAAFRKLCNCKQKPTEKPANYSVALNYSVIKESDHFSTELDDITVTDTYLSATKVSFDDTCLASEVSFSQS
Sequence of Cytochrome P450 2C9 (Homo sapiens) (P11712 whole entry, looked up): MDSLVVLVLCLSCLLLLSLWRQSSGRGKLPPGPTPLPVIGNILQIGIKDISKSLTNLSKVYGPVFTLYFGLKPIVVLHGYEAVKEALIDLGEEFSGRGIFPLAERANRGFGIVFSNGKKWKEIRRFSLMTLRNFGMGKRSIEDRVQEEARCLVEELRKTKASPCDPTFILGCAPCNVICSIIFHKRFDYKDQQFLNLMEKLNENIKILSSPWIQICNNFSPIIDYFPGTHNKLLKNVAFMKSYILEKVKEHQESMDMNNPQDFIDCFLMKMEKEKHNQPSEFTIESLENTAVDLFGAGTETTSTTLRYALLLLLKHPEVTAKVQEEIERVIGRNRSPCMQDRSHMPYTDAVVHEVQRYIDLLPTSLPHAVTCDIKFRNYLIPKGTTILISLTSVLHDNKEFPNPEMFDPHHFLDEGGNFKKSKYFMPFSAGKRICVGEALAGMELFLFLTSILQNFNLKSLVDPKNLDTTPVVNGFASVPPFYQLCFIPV
Sequence of Cytochrome P450 2D6 (Homo sapiens) (P10635 whole entry, looked up): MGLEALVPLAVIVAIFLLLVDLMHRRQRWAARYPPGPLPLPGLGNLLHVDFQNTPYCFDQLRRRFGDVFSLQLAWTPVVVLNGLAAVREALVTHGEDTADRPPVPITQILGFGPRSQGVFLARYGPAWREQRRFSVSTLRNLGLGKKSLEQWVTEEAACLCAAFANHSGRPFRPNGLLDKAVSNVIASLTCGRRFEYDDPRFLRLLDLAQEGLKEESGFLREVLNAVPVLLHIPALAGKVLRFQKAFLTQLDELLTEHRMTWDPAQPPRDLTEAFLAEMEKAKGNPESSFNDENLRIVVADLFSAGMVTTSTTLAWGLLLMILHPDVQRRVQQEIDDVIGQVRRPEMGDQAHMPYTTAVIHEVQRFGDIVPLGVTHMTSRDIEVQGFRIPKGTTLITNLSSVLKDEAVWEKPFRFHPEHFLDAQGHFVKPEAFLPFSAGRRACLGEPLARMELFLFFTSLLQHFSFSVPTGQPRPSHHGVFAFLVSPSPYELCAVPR

SMILES	Potency [1]	Potency [2]	Potency [3]	Potency [4]	Potency [5]	Potency [6]	Potency [7]	Potency [8]	Potency [9]	Potency [10]	Potency [11]	Potency [12]	Potency [13]
CCC(OCCCOC)OC(C)=O (centres undefined)	inactive	inactive	inactive	inactive	inactive	inactive	inactive	inactive	inactive	36.4 µM (active)	inactive	inactive	–
CCOC(=O)[C@H](CCc1ccccc1)N[C@@H](C)C(=O)N(CC(=O)O)C1Cc2ccccc2C1	inactive	inactive	inactive	inactive	inactive	inactive	11.9 µM (active)	inactive	6.92 µM (active)	–	inactive	–	15.5 µM (active)
COC(=O)CCS	inactive	inactive	inactive	inactive	inactive	inactive	inactive	inactive	70.4 µM (active)	–	inactive	–	inactive
O=c1[nH]ncc2ccccc12	inactive	inactive	inactive	inactive	inactive	inactive	inactive	inactive	–	inactive	inactive	inactive	inactive
O=C(/C=C/c1ccccc1)OCCc1ccccc1	inactive	inactive	inactive	inactive	inactive	inactive	inactive	inactive	20 µM (active)	6.33 µM (active)	49 µM (active)	inactive	–
OCCOCC#CCOCCO	inactive	inactive	inactive	inactive	inactive	inactive	inactive	inactive	inactive	inactive	inactive	–	–
O=C1NC(=O)c2cc([N+](=O)[O-])ccc21	inactive	inactive	inactive	inactive	inactive	inactive	61.6 µM (active)	63.8 µM (active)	71.6 µM (active)	28.5 µM (active)	inactive	32 µM (active)	–
C=C(C)C(=O)OCCCCCCCCCCCCC	inactive	inactive	inactive	inactive	inactive	inactive	inactive	inactive	–	inactive	inactive	55.7 µM (active)	–
COC(=O)CS	inactive	inactive	inactive	inactive	inactive	inactive	inactive	inactive	inactive	–	inactive	inactive	–
CS(=O)(=O)c1ccc(-c2cn3ccccc3n2)cc1	inactive	inactive	inactive	inactive	inactive	inactive	2.66 µM (active)	27.5 µM (active)	24.5 µM (active)	0.456 µM (active)	inactive	–	–
